Laboratory results published in PubChem BioAssay (Tox21).
Records with an inconclusive call do not appear. Where a call stands in place of a potency, no number is given. Active and inactive are the calls of the source. Unless noted, calls come from the whole dose curve.

Assays:
[1] = qHTS assay to identify small molecule antagonists of the sonic hedgehog signaling (Shh) pathway (AID 1259369); conditions: NIH/3T3 Gli1-Luc reporter, Shh antagonist, luminescence 24 h; series mostly up to 92.4 µM; note: nearly all actives have a fitted effect of over 45% in size; note: potency is the fitted concentration of half-maximal effect
Summary of the method: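 Cells are plated and held 4hr at 37 C, compounds (DMSO) are pinned in, conditioned medium is added to stimulate the pathway, and after 24hr luciferase reagent is added for 30min before luminescence is read.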

[2] = target: Estrogen receptor beta (Homo sapiens) (UniProt Q92731); experiment: qHTS assay to identify small molecule antagonists of the estrogen receptor beta (ER-beta) signaling pathway (AID 1259378; active = well fitted inhibition curve with a large enough effect in the signal ratio in the repeat runs, not every such curve was filed as active; the % refers to the signal ratio); conditions: ER-beta-UAS-bla HEK293T, beta-lactamase FRET ratio, 16 h; series mostly up to 92.4 µM
Summary of the method: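 Antagonist mode: compounds added to beta-lactamase reporter HEK293T ER-beta-UAS cells stimulated with E2 (1nM final), 16 hr at 37C. LiveBLAzer B/G FRET substrate, 2 hours room temperature, fluorescence read-out.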

[3] = qHTS assay to identify small molecule agonists of the androgen receptor (AR) signaling pathway in the presence of an antagonist - cell viability counter screen (AID 1259379; active = well fitted curve in the direction sought with a large enough effect in the repeat runs; an effect the other way counts as inactive or inconclusive;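 note: MDA-kb2 human breast cancer cells carrying an MMTV luciferase reporter; nearly all actives have a fitted effect of over 25% in size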); conditions: MDA-kb2 viability, CellTiter-Fluor, 16 h; series mostly up to 92.4 µM
Summary of the method: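 Cytotoxicity is assessed by CellTiter-Fluor in MDA-kb2 cells carrying an MMTV-driven luciferase reporter. Cells receive 3.0uM nilutamide plus compounds at 15 concentrations and incubate 16 hr at 37C without CO2 before fluorescence reading.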

[4] = qHTS assay to identify small molecule agonists of the estrogen receptor beta (ER-beta) signaling pathway - cell viability counter screen (AID 1259380; active = well fitted curve in the direction sought with a large enough effect in the repeat runs; an effect the other way counts as inactive or inconclusive; note: nearly all actives have a fitted effect of over 30% in size; note: potency is the fitted concentration of half-maximal effect); conditions: ER-beta-bla HEK293T viability, CellTiter-Glo luminescence, 16 h; series mostly up to 92.4 µM
Summary of the method: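 Cytotoxicity is measured in parallel with the reporter screen: after 16 hr compound exposure at 37C and a 2 hr LiveBLAzer step, CellTiter-Glo is added to the same ER-beta-UAS-bla HEK293T wells and luminescence read after 30 min.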

[5] = target: Estrogen receptor (Homo sapiens) (UniProt P03372); experiment: qHTS assay to identify small molecule agonists of the estrogen receptor alpha (ER-alpha) signaling pathway in the presence of an antagonist (AID 1259383); conditions: VM7Luc4E2 cells, ERE-luciferase, +ICI-182,780, 22 h; series mostly up to 92.4 µM; note: top concentration of the series differs between compounds; nearly all actives have a fitted effect of over 15% in size
Summary of the method: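 Agonist-mode confirmation in the presence of the ER antagonist ICI-182,780 at 10.0nM final. Breast-derived VM7Luc4E2 reporter cells were exposed to compounds for 22hr, and ERE-driven luciferase was quantified by luminescence.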

[6] = qHTS assay to identify small molecule agonists or antagonists of the thyroid stimulating hormone receptor (TSHR) signaling pathway - wild type cell line counter screen (AID 1259384); conditions: HEK293 wild type, cAMP HTRF counter-screen, hits give high values; series mostly up to 92.4 µM
Summary of the method: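 Counter screen in untransfected Hek293: compounds (15-point titration, triplicate) plus phosphodiesterase inhibitor Ro20-1724 added after 18 h plating; 30 min RT. Intracellular cAMP via competitive d2/cryptate immunoassay, 1 h incubation.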

[7] = target: Thyrotropin receptor (Homo sapiens) (UniProt P16473); experiment: qHTS assay to identify small molecule antagonists of the thyroid stimulating hormone receptor (TSHR) signaling pathway (AID 1259385); conditions: TSHR-HEK293 cAMP HTRF, TSH-stimulated antagonist mode; series mostly up to 92.4 µM; note: nearly all actives have a fitted effect of over 20% in size
Summary of the method: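 Antagonist mode: compound-treated TSHR-expressing HEK293 cells were stimulated with 1.5 ng/mL TSH (final) in presence of Ro20-1724 for 30 min at RT. HTRF cAMP detection after 1 h; each compound tested at 15 concentrations, triplicate.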

[8] = target: Estrogen receptor beta (Homo sapiens) (UniProt Q92731); experiment: qHTS assay to identify small molecule agonists of the estrogen receptor beta (ER-beta) signaling pathway (AID 1259377; active = well fitted activation curve with a large enough effect in the signal ratio in the repeat runs, not every such curve was filed as active; the % refers to the signal ratio); conditions: ER-beta-UAS-bla HEK293T, beta-lactamase FRET ratio, 16 h; series mostly up to 92.4 µM
Summary of the method: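 A UAS-controlled beta-lactamase reporter in ER-beta-UAS-bla HEK293T cells reports receptor activation. Compounds act for 16 hr at 37C in 2% charcoal-stripped serum, and a FRET substrate is read by fluorescence after 2 hours.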

[9] = qHTS assay to identify small molecule antagonists of the estrogen receptor beta (ER-beta) signaling pathway - cell viability counter screen (AID 1259382; active = well fitted curve in the direction sought with a large enough effect in the repeat runs; an effect the other way counts as inactive or inconclusive;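 note: HEK293T cells carrying ER-beta-UAS-bla reporter stimulated with estradiol; nearly all actives have a fitted effect of over 55% in size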); conditions: ER-beta-UAS-bla HEK293T viability, CellTiter-Glo luminescence, 16 h; series mostly up to 92.4 µM
Summary of the method: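 Cytotoxicity counter screen multiplexed with the beta-lactamase antagonist assay: GripTite HEK293T ER-beta-bla cells were treated 16 hr with test chemicals in the presence of 1nM 17-beta-estradiol, and viability was measured by CellTiter-Glo.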

Sequence of Estrogen receptor beta (Homo sapiens) (Q92731 whole entry, looked up): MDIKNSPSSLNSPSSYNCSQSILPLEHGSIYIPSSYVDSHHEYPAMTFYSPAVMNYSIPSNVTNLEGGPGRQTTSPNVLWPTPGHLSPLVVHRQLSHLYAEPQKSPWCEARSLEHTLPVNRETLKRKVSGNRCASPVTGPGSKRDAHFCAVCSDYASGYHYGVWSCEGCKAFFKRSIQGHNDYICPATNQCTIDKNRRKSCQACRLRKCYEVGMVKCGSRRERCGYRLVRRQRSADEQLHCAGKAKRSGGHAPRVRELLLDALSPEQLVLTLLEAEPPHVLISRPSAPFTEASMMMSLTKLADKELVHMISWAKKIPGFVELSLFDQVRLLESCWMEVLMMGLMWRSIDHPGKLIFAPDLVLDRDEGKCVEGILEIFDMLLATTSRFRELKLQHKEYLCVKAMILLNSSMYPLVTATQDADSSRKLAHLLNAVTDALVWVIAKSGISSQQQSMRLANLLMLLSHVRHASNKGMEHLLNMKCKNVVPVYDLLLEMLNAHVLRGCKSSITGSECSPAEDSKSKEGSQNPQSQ
Sequence of Thyrotropin receptor (Homo sapiens) (P16473 whole entry, looked up): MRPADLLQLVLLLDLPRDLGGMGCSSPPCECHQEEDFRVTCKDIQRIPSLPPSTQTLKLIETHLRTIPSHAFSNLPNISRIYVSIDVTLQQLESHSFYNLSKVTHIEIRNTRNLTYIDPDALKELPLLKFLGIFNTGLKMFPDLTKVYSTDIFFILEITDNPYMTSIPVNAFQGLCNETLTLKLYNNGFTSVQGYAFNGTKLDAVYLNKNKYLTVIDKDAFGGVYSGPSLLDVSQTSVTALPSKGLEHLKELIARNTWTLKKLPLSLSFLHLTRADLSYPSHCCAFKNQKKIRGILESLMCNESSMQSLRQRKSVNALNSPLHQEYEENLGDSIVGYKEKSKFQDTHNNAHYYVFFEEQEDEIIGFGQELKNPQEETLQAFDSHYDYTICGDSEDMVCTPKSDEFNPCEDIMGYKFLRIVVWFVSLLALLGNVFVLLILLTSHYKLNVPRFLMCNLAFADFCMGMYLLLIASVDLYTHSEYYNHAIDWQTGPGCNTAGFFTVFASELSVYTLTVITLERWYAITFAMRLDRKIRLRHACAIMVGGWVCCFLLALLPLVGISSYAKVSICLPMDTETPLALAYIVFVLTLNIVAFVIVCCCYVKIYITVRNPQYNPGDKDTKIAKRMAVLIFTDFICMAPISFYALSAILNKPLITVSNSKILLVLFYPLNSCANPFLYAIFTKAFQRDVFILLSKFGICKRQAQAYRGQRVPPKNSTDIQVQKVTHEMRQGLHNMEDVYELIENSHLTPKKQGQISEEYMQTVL
Sequence of Estrogen receptor (Homo sapiens) (P03372 whole entry, looked up): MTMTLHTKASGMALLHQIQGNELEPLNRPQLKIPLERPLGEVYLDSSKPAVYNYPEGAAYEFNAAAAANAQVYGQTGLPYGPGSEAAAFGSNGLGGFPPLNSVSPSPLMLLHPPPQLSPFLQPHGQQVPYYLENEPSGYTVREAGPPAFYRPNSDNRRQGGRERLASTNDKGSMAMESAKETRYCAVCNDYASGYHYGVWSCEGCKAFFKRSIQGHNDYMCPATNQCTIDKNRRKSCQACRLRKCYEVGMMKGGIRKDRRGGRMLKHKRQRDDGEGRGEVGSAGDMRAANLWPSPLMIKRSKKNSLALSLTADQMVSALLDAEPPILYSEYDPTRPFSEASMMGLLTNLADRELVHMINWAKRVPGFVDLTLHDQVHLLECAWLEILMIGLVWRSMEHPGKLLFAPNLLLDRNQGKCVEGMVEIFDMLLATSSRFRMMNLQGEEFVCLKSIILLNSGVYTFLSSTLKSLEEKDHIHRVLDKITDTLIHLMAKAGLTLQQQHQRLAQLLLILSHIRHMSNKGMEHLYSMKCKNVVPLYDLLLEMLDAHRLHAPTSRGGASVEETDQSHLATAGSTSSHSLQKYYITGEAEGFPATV

SMILES	Potency [1]	Potency [2]	Potency [3]	Potency [4]	Potency [5]	outcome [6]	Potency [7]	Potency [8]	Potency [9]
Brc1cc(Br)c(Oc2cc(Br)c(Br)cc2Br)cc1Br	inactive	inactive	inactive	29900 nM (active)	inactive	inactive	inactive		
CC(C)(O)c1ccc(CNC(=O)c2cccnc2Oc2ccc3nonc3c2)cc1	486 nM (active)				inactive	inactive	inactive	inactive	inactive
CCCCN1CCCC1C(=O)Nc1c(C)cc(C)cc1C (stereo not given)	inactive		inactive	inactive	inactive	inactive		inactive	inactive
O=C(O)CCc1nc(-c2ccccc2)c(-c2ccccc2)o1	inactive		inactive		inactive	inactive	inactive	inactive	inactive
OC[C@H]1O[C@@H](n2cnc3c(=S)nc[nH]c32)[C@H](O)[C@@H]1O	inactive		inactive	2110 nM (active)	inactive	inactive	inactive	inactive	
O=C(O)c1ccc(OCCCOc2ccc(C(=O)O)cc2)cc1	inactive	inactive	inactive	inactive			inactive		inactive
